# Experimental data reported in PubChem BioAssay (NCATS).
# Inconclusive results are not listed. Entries that show only a call come without a potency. Activity calls are given as the source filed them. Calls follow the shape of the dose curve; as a rule, active = well fitted inhibition curve with a large enough effect; inconclusive = small, poorly fitted or top-dose-only effect, or effect the other way; inactive = flat fitted curve, though single readings scatter.
# Molecular target: ATPase family AAA domain-containing protein 5 (Homo sapiens) (UniProt Q96QE3)
# Experiment: Validation screen for small molecules that inhibit ELG1-dependent DNA repair in human embryonic kidney (HEK293T) cells expressing luciferase-tagged ELG1 (AID 493107); also: nearly all actives have a fitted effect of over 70% in size
# Details: HEK293T ELG1-luciferase level, luminescence, 5-fluorouridine co-treatment, 16 h; series mostly up to 46.1 µM
# Text: NIH Molecular Libraries Probe Production Network [MLPCN]
# NIH Chemical Genomics Center [NCGC]
# Assay Provider: Kyungjae Myung, NHGRI, NIH
# Keywords: MLPCN, qHTS, NCGC, genotoxicity, cancer
# Cancer cells divide rapidly compared to normal cells in the body. During cell division, cancer cells need to duplicate their genome by DNA replication. The failure of genome duplication leads to cancer cells' death. Therefore, inhibitors of DNA replication could specifically kill cancer cells. Based on this concept, many chemotherapeutic agents were developed and have been used to treat cancer patients. However, there are a limited number of agents available in the clinical setting, and some of those that do exist have low efficacy and severe side effects. Therefore, if we can find the compounds that effectively block DNA replication either by directly damaging DNA or by inhibiting other cellular mechanisms, the options for cancer treatment will be broadened. With this in mind, we developed a quantitative high-throughput ELG1-luciferase reporter gene assay. Small molecules that specifically block ELG1 function in response to DNA damage can be identified by monitoring the suppression of luciferase activity. Since ELG1 defines a pathway for repairing DNA damage, agents blocking ELG1 function can be used to sensitize cancer cells to chemotherapeutic agents whose mechanism of action involves the induction of DNA damage.
# For genotoxicity screening, 2,000 cells in 4 uL/well were dispensed into white, solid-bottom 1536-well plates using a solenoid-based dispenser. Following transfer of 1 uL 5-Fluorouridine and 23 nL compound or DMSO vehicle by a pin tool, the plates were incubated 16 hr at 37 °C and 5% CO2. 5 ul ONE-Glo (Promega) was then added to each plate and following a 30 min incubation at room temperature, luciferase activity was quantified on a ViewLux CCD-based plate reader.
# Potency is read from the fitted curve at half-maximal effect.
# Sequence of ATPase family AAA domain-containing protein 5 (Homo sapiens) (Q96QE3 whole entry, looked up, the tested form may be a part): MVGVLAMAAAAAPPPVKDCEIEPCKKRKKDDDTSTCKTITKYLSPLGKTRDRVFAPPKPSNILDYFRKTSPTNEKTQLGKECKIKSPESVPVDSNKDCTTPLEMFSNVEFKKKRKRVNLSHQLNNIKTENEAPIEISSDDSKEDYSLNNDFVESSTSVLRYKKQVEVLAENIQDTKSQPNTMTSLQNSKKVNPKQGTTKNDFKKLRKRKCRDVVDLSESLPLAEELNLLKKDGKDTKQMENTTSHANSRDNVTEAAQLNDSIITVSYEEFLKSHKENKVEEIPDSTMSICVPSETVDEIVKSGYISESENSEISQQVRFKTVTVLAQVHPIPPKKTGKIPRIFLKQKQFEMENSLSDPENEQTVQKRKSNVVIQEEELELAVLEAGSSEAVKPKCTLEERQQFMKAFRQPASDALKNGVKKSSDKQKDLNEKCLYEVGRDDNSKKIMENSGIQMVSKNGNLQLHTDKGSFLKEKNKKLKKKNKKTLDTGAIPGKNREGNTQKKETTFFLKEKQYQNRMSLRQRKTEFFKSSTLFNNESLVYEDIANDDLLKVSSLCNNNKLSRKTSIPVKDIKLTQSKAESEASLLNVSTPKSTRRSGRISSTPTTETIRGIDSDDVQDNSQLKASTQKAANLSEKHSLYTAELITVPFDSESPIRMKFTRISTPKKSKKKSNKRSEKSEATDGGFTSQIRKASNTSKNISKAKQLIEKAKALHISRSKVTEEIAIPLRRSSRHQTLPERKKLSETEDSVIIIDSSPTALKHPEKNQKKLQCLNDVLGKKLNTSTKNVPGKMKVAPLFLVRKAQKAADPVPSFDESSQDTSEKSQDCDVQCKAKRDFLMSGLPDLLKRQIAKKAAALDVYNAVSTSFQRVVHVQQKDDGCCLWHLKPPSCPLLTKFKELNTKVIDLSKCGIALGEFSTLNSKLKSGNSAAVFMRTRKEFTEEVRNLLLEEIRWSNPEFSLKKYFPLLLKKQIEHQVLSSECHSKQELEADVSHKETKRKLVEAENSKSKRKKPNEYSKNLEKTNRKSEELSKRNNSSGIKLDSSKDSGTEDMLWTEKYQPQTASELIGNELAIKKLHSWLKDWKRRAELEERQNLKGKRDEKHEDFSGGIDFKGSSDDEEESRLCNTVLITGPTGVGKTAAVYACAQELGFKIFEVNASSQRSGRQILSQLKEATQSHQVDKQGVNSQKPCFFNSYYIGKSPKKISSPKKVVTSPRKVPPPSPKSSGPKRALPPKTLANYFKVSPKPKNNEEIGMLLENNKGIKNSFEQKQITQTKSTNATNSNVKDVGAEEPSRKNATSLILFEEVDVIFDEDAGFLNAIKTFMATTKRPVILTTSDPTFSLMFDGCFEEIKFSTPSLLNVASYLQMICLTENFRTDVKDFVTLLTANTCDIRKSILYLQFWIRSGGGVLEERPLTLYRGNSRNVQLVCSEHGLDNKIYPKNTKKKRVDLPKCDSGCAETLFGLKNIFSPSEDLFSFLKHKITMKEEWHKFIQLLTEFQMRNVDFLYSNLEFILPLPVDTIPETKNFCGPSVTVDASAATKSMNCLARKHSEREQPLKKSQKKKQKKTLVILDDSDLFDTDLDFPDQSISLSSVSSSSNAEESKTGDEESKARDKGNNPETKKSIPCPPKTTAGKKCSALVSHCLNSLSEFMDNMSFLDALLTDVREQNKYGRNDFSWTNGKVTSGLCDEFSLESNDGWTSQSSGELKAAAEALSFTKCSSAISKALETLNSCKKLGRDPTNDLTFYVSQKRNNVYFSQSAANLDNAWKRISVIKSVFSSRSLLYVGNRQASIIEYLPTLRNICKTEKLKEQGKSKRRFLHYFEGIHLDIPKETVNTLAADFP
row,SMILES,Potency
1,CC(Cc1ccc(OCC(=O)O)cc1)NCC(O)c1cccc(Cl)c1 (stereo not given),inactive
2,CC(C)(C)c1o[nH]c(=O)c1CC(N)C(=O)O (stereo not given),inactive
3,C[N+](C)(C)CC#CCOC(=O)Nc1cccc(Cl)c1,inactive
4,C[N+]1(C)CCOC(O)(c2ccc(-c3ccc(C4(O)C[N+](C)(C)CCO4)cc3)cc2)C1 (stereo not given),inactive
5,C[N+](C)(C)CCOC(=O)CBr,inactive
6,C[N+]1(C)C2CCC1CC(OC(=O)c1c[nH]c3ccccc13)C2 (stereo not given),inactive
7,c1ccc2cc(CC3=NCCN3)ccc2c1,inactive
8,CCCN1CCc2cc(O)cc3c2[C@H]1Cc1ccc(O)c(O)c1-3,inactive
9,Oc1ccc2c3c1O[C@H]1c4[nH]c5ccccc5c4C[C@@]4(O)C(C2)N(CC2CC2)CCC314 (stereo not given in full),inactive
10,CN(N=O)c1cc(O)ccc1O,inactive
11,NC(CCCCCP(=O)(O)O)C(=O)O (stereo not given),inactive
12,C[N+]1(C)CCc2cc3c(cc2[C@H]1[C@@H]1OC(=O)c2c1ccc1c2OCO1)OCO3,inactive
13,Cc1o[nH]c(=O)c1CC(N)C(=O)O (stereo not given),inactive
14,c1ccc2c(c1)[I+]c1ccccc1-2,10.3 µM (active)
15,CN1CC[C@@]2(C)c3cc(O)ccc3N(C)C12 (stereo not given in full),inactive
16,CC12NC(Cc3ccccc31)c1ccccc12 (stereo not given),inactive
17,CCCN(CCC)CCc1c[nH]c2ccc(C(N)=O)cc12,inactive
18,NC(=O)COc1c(F)cc(SCCNS(=O)(=O)c2ccccc2)cc1F,inactive
19,N=C(N)c1ccc(CS(=O)(=O)F)cc1,inactive
20,NCCCP(=O)(O)O,inactive

row,SMILES,Potency
1,NCC(O)c1cc(O)c(O)cc1F (stereo not given),inactive
2,C[C@@H]1O[C@@H](O[C@H]2C[C@@H](O)[C@]3(CO)[C@@H]4C(CC[C@]3(O)C2)[C@@]2(O)CC[C@H]([C@@H]3COC(=O)C3)[C@@]2(C)C[C@H]4O)[C@H](O)[C@H](O)[C@H]1O (stereo not given in full),2.06 µM (active)
3,COc1ccc2c(c1)[C@@]13CCCC[C@H]1[C@@H](C2)NCC3,inactive
4,CCCN1CC[C@@H]2c3cc(O)ccc3CC[C@@H]21,inactive
5,CC(C)(O)[C@@H]1C2OC(=O)[C@@H]1[C@]1(O)C[C@H]3O[C@]34C(=O)O[C@H]2[C@]14C (tested in a mixture with another compound),inactive
6,CP(=O)(O)C1=CCNCC1,inactive
7,NC(=O)CI,inactive
8,C=CCN1CC[C@]23c4c5ccc(O)c4O[C@H]2/C(=N/NC(=O)c2ccccc2)CC[C@@]3(O)[C@H]1C5,inactive
9,NC(=O)c1ccc(OCC(O)CN2CC=C(c3ccc(F)cc3)CC2)cc1 (stereo not given),inactive
10,CN1CCC(c2c[nH]c3ccc(O)cc23)CC1,inactive
11,CCCN1CCC[C@@H](c2cccc(O)c2)C1,inactive
12,C[C@H](Cc1ccc2c(c1)OC(C(=O)O)(C(=O)O)O2)NC[C@H](O)c1cccc(Cl)c1,inactive
13,N#C/C(=C/c1ccc(O)c(O)c1)C(N)=S,inactive
14,Nc1ccc(CCN2CCN(c3cccc(C(F)(F)F)c3)CC2)cc1,inactive
15,Cc1[nH]c2ccc(O)cc2c1CCN,inactive
16,COc1ccc2c(c1)c(CCN1CCOCC1)c(C)n2C(=O)c1cccc(Cl)c1Cl,8.2 µM (active)
17,N[C@@H](Cn1ccc(=O)[nH]c1=O)C(=O)O,inactive
18,Oc1ccc2c3c1O[C@H]1c4oc5ccccc5c4C[C@@]4(O)C(C2)N(CC2CC2)CCC314 (stereo not given in full),inactive
19,Cc1sc2ccccc2c1CC1=NCCN1,inactive
20,CCCC[N+]1(C)C2CC(OC(=O)[C@H](CO)c3ccccc3)CC1C1OC12 (stereo not given in full),inactive
